Results from PubChem BioAssay (NCATS).
“And” between values parts separate entries of the source, which are not always exact repeats. Identical values can stand only once. Inconclusive results are not listed. The source made the active and inactive calls. Calls follow the shape of the dose curve; as a rule, active = well fitted curve in the direction sought with a large enough effect; inconclusive = small, poorly fitted or top-dose-only effect, or another doubt; inactive = no such curve, though single readings can be large or run the other way.

assay: qHTS Assay for Identifying Gametocytocidal Compounds (AID 743244);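 as to max response: actives lower the fluorescent signal which means gametocytes are killed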; conditions: P. falciparum 3D7 stage III-V gametocytes, alamarBlue, 72 h; max response: active compounds read low
How it was run: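 3D7 gametocytes, stages III–V, 20,000/well; cpd 72 h, 37 °C/5% CO2; + alamarBlue 24 h; fluor. Ex 525/Em 598.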
% is scaled to controls: 0 for no effect and ±100 for the full control effect; potency is read from the fitted curve at half-maximal effect.

Row | Structure (SMILES) | max response | Potency
1 | CCOc1ccc(N=Nc2ccc(N)cc2N)cc1 | 4.91% (inactive) | –
2 | O=C(O)c1cc(O)c2c(c1)[O][Bi][O]2 | 17.6% (inactive) | –
3 | O=C1C(=O)c2ncccc2-c2cccnc21 | – | 0.148 µM (active)
4 | CC1(C)S[C@@H]2[C@H](NC(=O)Cc3ccccc3)C(=O)N2[C@H]1C(=O)O | 14.5% (inactive) | –
5 | OCCO[C@@H]1[C@@H](O)[C@H](O)[C@@H](CO)O[C@@H]1O | 18.7% (inactive) | –
6 | OCC(S)CS (configuration not stated) | – | 3.98 µM (active)
7 | CC(=O)N(CC(C)C(=O)O)c1c(I)cc(I)c(N)c1I (configuration not stated) | 4.12% (inactive) | –
8 | O=C(O)C1CCCN1 (configuration not stated) | 5.42% (inactive) | –
9 | CO[C@H]1C=CO[C@@]2(C)Oc3c(C)c(O)c4c(O)c(c(/C=N/N5CCN(C6CCCC6)CC5)c(O)c4c3C2=O)NC(=O)/C(C)=C\C=C[C@H](C)[C@H](O)[C@@H](C)[C@@H](O)[C@@H](C)[C@H](OC(C)=O)[C@@H]1C | – | 10 µM (active)
10 | CNC(C)[C@@H]1CC[C@@H](N)[C@@H](O[C@H]2[C@H](O)[C@@H](O[C@H]3OC[C@](C)(O)[C@H](NC)[C@H]3O)[C@H](N)C[C@@H]2N)O1 (some centres not stated) | 5.9% (inactive) | –
11 | CC(C(=O)O)c1ccc(N2Cc3ccccc3C2=O)cc1 (configuration not stated) | 8.38% (inactive) | –
12 | CC[C@H]1OC(=O)C[C@@H](O)[C@H](C)[C@@H](O[C@@H]2O[C@H](C)[C@@H](O)[C@H](N(C)C)[C@H]2O)[C@@H](CCN2C[C@H](C)C[C@H](C)C2)C[C@@H](C)C(=O)/C=C/C(C)=C/[C@@H]1CO[C@@H]1O[C@H](C)[C@@H](O)[C@@H](OC)[C@H]1OC | -0.81% (inactive) | –
13 | N[C@H](C(=O)O)[C@@H]1CC(Cl)=NO1 | 8.42% (inactive) | –
14 | CC1(C)S[C@@H]2[C@H](NC(=O)[C@@H](NC(=O)N3CCNC3=O)c3ccccc3)C(=O)N2[C@H]1C(=O)O | 5.13% (inactive) | –
15 | CCC(=O)NS(=O)(=O)c1ccc(-c2c(-c3ccccc3)noc2C)cc1 | 39.9% (inactive) | –
16 | CN1Cc2c(N)cccc2C(c2ccccc2)C1 (configuration not stated) | 14.6% (inactive) and -4.23% (inactive) | –
17 | C=CCSSSCC=C | -8.99% (inactive) | –
18 | CC[C@@H](C(=O)[C@@H](C)[C@@H](O)[C@H](C)CCc1ccc(C)c(O)c1C(=O)O)[C@H]1O[C@](CC)([C@H]2CC[C@](O)(CC)[C@H](C)O2)C[C@@H]1C | – | 7.08 µM (active)
19 | CN1C(=O)CN2CCc3ccccc3C2c2cc(Cl)ccc21 (configuration not stated) | 0.102% (inactive) | –

Row | Structure (SMILES) | max response | Potency
20 | CC1(C)O[C@@H]2C[C@H]3[C@@H]4CCC5=CC(=O)C=C[C@]5(C)[C@H]4[C@@H](O)C[C@]3(C)[C@]2(C(=O)CO)O1 | -15.3% (inactive) | –
21 | C=C1CC[C@@H]2[C@](C)(CO)[C@H](O)CC[C@@]2(C)[C@@H]1C/C=C1/C(=O)OC[C@H]1O | – | 20 µM (active)
22 | CC1=C(/C=C/C(C)=C/C=C/C(C)=C/C=C/C=C(C)/C=C/C=C(C)/C=C/C2=C(C)CCCC2(C)C)C(C)(C)CCC1 | -12% (inactive) | –
23 | CC(=O)OCC(=O)[C@@]1(O)CC[C@H]2[C@@H]3C[C@H](C)C4=CC(=O)C=C[C@]4(C)[C@H]3[C@@H](O)C[C@@]21C | -1.15% (inactive) | –
24 | CCCCCCCCCCCC[n+]1ccc2ccccc2c1 | – | 1.78 µM (active)
25 | NCc1ccccc1CC(=O)N[C@@H]1C(=O)N2C(C(=O)O)=C(CSc3nnnn3CC(=O)O)CS[C@H]12 | 5.62% (inactive) | –
26 | Nc1c(Br)cc(Br)cc1CNC1CCC(O)CC1 (configuration not stated) | 19% (inactive) | –
27 | O=CCCCC=O | -1.12% (inactive) | –
28 | C/C1=C2N=C(/C=C3N=C(/C(C)=C4\[N-][C@@](C)([C@@H]5N=C1[C@](C)(CCC(=O)NCC(C)OP(=O)(O)O[C@H]1[C@@H](O)[C@@H](n6cnc7cc(C)c(C)cc76)O[C@@H]1CO)[C@H]5CC(N)=O)[C@@](C)(CC(N)=O)[C@@H]4CCC(N)=O)[C@@](C)(CC(N)=O)[C@@H]\3CCC(N)=O)C(C)(C)[C@@H]/2CCC(N)=O.CC(=O)O.[Co] (some centres not stated) | – | 20 µM (active)
29 | C[C@@H]1C[C@H]2[C@@H]3CCC4=CC(=O)C=C[C@]4(C)[C@@]3(F)[C@@H](O)C[C@]2(C)[C@@]1(O)C(=O)COP(=O)(O)O | 10.9% (inactive) | –
30 | CC(NNC(=O)c1ccccc1)c1ccccc1 (configuration not stated) | -2.82% (inactive) | –
31 | C[C@]12CCC(=O)C=C1CC[C@@H]1[C@@H]2[C@@H](O)C[C@@]2(C)[C@H]1CC[C@]2(O)C(=O)COP(=O)(O)O | -12.2% (inactive) | –
32 | CCCCC(=O)O[C@]1(C(=O)CO)[C@H](C)C[C@H]2[C@@H]3CCC4=CC(=O)C=C[C@]4(C)[C@@]3(F)[C@@H](O)C[C@@]21C | 12.3% (inactive) | –
33 | CCCCCCCCCCCCCCCC(=O)OCC(COC(=O)CCCCCCCCCCCCCCC)OC(=O)CCCCCCCCCCCCCCC | 4.37% (inactive) | –
34 | OC[C@H]1O[C@@H](OCCc2ccc(O)cc2)[C@H](O)[C@@H](O)[C@@H]1O | 2.01% (inactive) | –
35 | C[C@H](CCC(=O)O)[C@H]1CC[C@H]2[C@@H]3[C@H](O)C[C@@H]4C[C@H](O)CC[C@]4(C)[C@H]3CC[C@]12C | 11% (inactive) | –
36 | O=C1CSC2(CCN(CCCN3c4ccccc4Sc4ccc(Cl)cc43)CC2)N1 | -3.9% (inactive) | –
37 | Cc1cc(C(=O)NNCc2ccccc2)no1 | -1.55% (inactive) | –
